Measured values taken from PubChem BioAssay (NCATS).
Several values for one entry are separate records, joined by “and”; a condition that tells them apart may be missing. Equal values may be shown once. Results filed as inconclusive are left out. Activity calls are given as the source filed them. Calls come from the whole dose curve; as a rule, active = well fitted inhibition curve with a large enough effect; inconclusive = small, poorly fitted or top-dose-only effect; inactive = no such curve, though single readings can be large or run the other way.

assay: BET inhibitor-based combinations targeting novel dependencies in MECOM-rearranged (r) AML: MV-4-11 cell line (AID 2202233); settings: MV-4-11 AML viability, CellTiter-Glo luminescence, 48 h; series mostly up to 46 µM; note: nearly all actives have a fitted effect of over 45% in size
How it was run: (§1)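 Normalized to DMSO and empty-well controls, the luminescence data from CellTiter-Glo after 48 hr drug exposure were fitted across 11 concentrations. Reported metrics are area under the dose-response curve and its Z-transformed form.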
Potency is the fitted concentration of half-maximal effect.

SMILES	Potency
CCc1ccc2nc(Nc3cc(Cc4ccccc4)nc(NC4CCC(O)CC4)n3)sc2c1 (configuration not stated)	18.6 µM (active)
CC(C)C[C@H](NC(=O)c1cc2ccccc2s1)C(=O)N1CCN(C(=O)[C@H](CO)NS(=O)(=O)c2ccc(Cl)cc2Cl)CC1	23.5 µM (active)
CC(C)c1cnn2c(NCc3ccccc3)cc(NCCCCCCN)nc12	18.6 µM (active)
[O-][n+]1cccc(-c2nc3c(Cl)cccc3cc2[C@@H](Nc2ncnc3cccnc23)C(F)(F)F)c1	8.33 µM (active)
N#CCC1(n2cc(-c3ncnc4[nH]ccc34)cn2)CN(C2CCN(C(=O)c3ccnc(C(F)(F)F)c3F)CC2)C1	16.6 µM (active)
Cc1cc(C)c(CNC(=O)c2cc(-c3ccc(N4CCN(C)CC4)nc3)cc3c2c(C)cn3C(C)C)c(=O)[nH]1	23.5 µM (active) and 20.9 µM (active)
O=c1[nH]nc2c3c(cccc13)NC(CN1Cc3ccccc3C1)=N2	16.6 µM (active)
CCOC(=O)c1c(CSc2ccccc2)n(C)c2cc(Br)c(O)c(CN(C)C)c12	18.6 µM (active)
CN(C)CCCOc1ccc(-c2ccc3ncc4c(c3c2)n(C2CCOCC2)c(=O)n4C)cn1	4.07 µM (active)
Cn1nccc1Nc1nccc(-c2cc3c(s2)C(C)(C)N(CCN2CCOCC2)C3=O)n1	4.17 µM (active)
C[C@@H]1CC2C3C[C@H](F)C4=CC(=O)C=C[C@]4(C)[C@@]3(F)[C@@H](O)C[C@]2(C)[C@@]1(OC(=O)c1ccco1)C(=O)SCF (some centres not stated)	20.9 µM (active)

assay: BET inhibitor-based combinations targeting novel dependencies in MECOM-rearranged (r) AML: HNT-34 cell line (AID 2202234); settings: HNT-34 AML viability, CellTiter-Glo luminescence, 48 h; series mostly up to 46 µM; note: nearly all actives have a fitted effect of over 35% in size
How it was run: as §1

SMILES	Potency
CC(C)C[C@H](NC(=O)c1cc2ccccc2s1)C(=O)N1CCN(C(=O)[C@H](CO)NS(=O)(=O)c2ccc(Cl)cc2Cl)CC1	26.3 µM (active)
C[C@]12CC[C@@H]3c4ccc(O)cc4CC[C@H]3[C@@H]1C[C@@H](O)[C@@H]2O	inactive
c1ccc(CNCc2ccc(CN3CCCNCCNCCCNCC3)cc2)nc1	inactive
O=C1NC(=O)[C@@H](c2cn3c4c(cccc24)CCC3)[C@@H]1c1c[nH]c2ccccc12	0.934 µM (active)
Cc1cc(C)c(CNC(=O)c2cc(-c3ccc(N4CCN(C)CC4)nc3)cc3c2c(C)cn3C(C)C)c(=O)[nH]1	23.5 µM (active)
CCOc1ccc(Cc2cc([C@@H]3O[C@H](CO)[C@@H](O)[C@H](O)[C@H]3O)ccc2Cl)cc1	inactive
CCOC(=O)c1c(CSc2ccccc2)n(C)c2cc(Br)c(O)c(CN(C)C)c12	11.8 µM (active)
Cc1cc(O)c(-c2ccc([C@@H](C)CN)cc2)c2c1[nH]c(=O)c1sccc12	0.0417 µM (active)
CN(C)CCCOc1ccc(-c2ccc3ncc4c(c3c2)n(C2CCOCC2)c(=O)n4C)cn1	2.57 µM (active)
O=C(O)CCCCN(CCc1ccccc1OCc1ccc(CCc2ccccc2)cc1)Cc1ccc(C(=O)O)cc1	2.09 µM (active)
Cn1nccc1Nc1nccc(-c2cc3c(s2)C(C)(C)N(CCN2CCOCC2)C3=O)n1	6.61 µM (active)
